Laboratory results taken from the supplement of paper PMC10127200.
Where a name gives a salt, the structure may show the parent alone.

Assays:
Experiment in all cases: Euclidean distance of Cell Painting phenotypic profile (signed KS, 77 features) to DMSO centroid (dimensionless distance); 5 or 10 uM (library dependent); higher = stronger phenotypic change vs DMSO (phenoactivity)
Details in all cases: 48 h
786-O = system: 786-O
In short: (§1)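 Harmony extracted 77 features from 20X confocal images (9 fields/well) of stained cells, scoring each as a signed Kolmogorov-Smirnov statistic against same-plate vehicle wells. The cells, five cancer lines and a healthy fibroblast line, had received library compounds for 48 h at 10 or 5 uM depending on library, with 0.1% DMSO final. Phenoactivity is the Euclidean distance from each plate-position-corrected, correlation-weighted, top-dose replicate-averaged profile to the median vehicle profile.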

A549 = system: A549
In short: as §1

DU145 = system: DU145
In short: as §1

FB = system: FB
In short: as §1

HEPG2 = system: HEPG2
In short: as §1

OVCAR4 = system: OVCAR4
In short: as §1

SMILES	Euclidean distance (786-O)	Euclidean distance (A549)	Euclidean distance (DU145)	Euclidean distance (FB)	Euclidean distance (HEPG2)	Euclidean distance (OVCAR4)
Cc1ccc(F)c(NC(=O)Nc2ccc(-c3cccc4[nH]nc(N)c34)cc2)c1 [Linifanib (ABT-869)]	1.23	2.53	1.64	1.81	4.87	1.29
CC1(C)O[C@@H]2C[C@H]3[C@@H]4C[C@H](F)C5=CC(=O)C=C[C@]5(C)[C@@]4(F)[C@@H](O)C[C@]3(C)[C@]2(C(=O)CO)O1 [Fluocinolone Acetonide]	1.43	1.77	2	2.02	0.86	2.22
Cc1nc(Nc2ncc(C(=O)Nc3c(C)cccc3Cl)s2)cc(N2CCN(CCO)CC2)n1 [Dasatinib Monohydrate]	3.41	3.76	6.08	3.53	2.09	4.26
COc1ccc(CN2CCN(C(c3ccc(F)cc3)c3ccc(F)cc3)CC2)c(OC)c1OC [Lomerizine 2HCl]	1.91	1.66	1.02	1.08	1.13	1.72
OCCn1cc(-c2ccc3c(c2)CC/C3=N\O)c(-c2ccncc2)n1	1.79	0.879	1.22	1.93	0.823	1.88
O=C(CCCCCCNC(=O)c1cnc(N(c2ccccc2)c2ccccc2Cl)nc1)NO [Citarinostat (ACY-241)]	1.92	2.05	2.16	3.07	2.52	1.75
COc1cc(N2CCC(N)CC2)ccc1Nc1ncc(Cl)c(-c2c[nH]c3ccccc23)n1	2.97	3.34	2.4	4.05	2.56	2.07
CNC[C@H](O)c1ccc(O)c(O)c1 [Epinephrine bitartrate]	0.553	0.655	0.818	0.827	0.637	0.577
CC[C@H](c1ccc(O)cc1)[C@@H](CC)c1ccc(O)cc1 [Hexestrol]	1.62	1.07	0.97	0.95	0.662	1.06
NCCCCC(NC(=O)C1CCCN1C(=O)C1CSSCC(N)C(=O)NC(Cc2ccc(O)cc2)C(=O)NC(Cc2ccccc2)C(=O)NC(CCC(N)=O)C(=O)NC(CC(N)=O)C(=O)N1)C(=O)NCC(N)=O (stereo not drawn) [Lypressin Acetate]	1.39	0.851	1.08	1.11	0.477	1.48
O=C(O)[C@H]1O[C@@H](Oc2cc3oc(-c4ccccc4)cc(=O)c3c(O)c2O)[C@H](O)[C@@H](O)[C@@H]1O [Baicalin]	1.89	0.742	1.25	1.48	0.763	1.22
COc1cc2ncnc(Nc3ccc(F)c(Cl)c3)c2cc1NC(=O)/C=C/CN1CCCCC1	3.46	4.69	2.82	2.17	1.47	2.05
O=C(c1cncc(Br)c1)N1CCC(N2CCCC2)CC1	0.781	0.805	0.843	1.31	1.28	0.898
NS(=O)(=O)c1cc2c(cc1Cl)N=C(CSCc1ccccc1)NS2(=O)=O [Benzthiazide]	1.33	1.17	1.06	1.18	1.62	1.62
N#Cc1ccc2[nH]c(O)c(-c3ccc(CN4CCOCC4)cn3)c2c1	3.45	2.98	2.02	1.79	1.72	3.02
CC(C)(C)c1cc(/C=C(\C#N)C(N)=S)cc(C(C)(C)C)c1O [Tyrphostin AG 879]	1.54	1.46	0.926	0.967	0.81	1.01
CNC(=O)[C@H](Cc1ccccc1)NC(=O)[C@H](CC(C)C)[C@H](CSc1cccs1)C(=O)NO [Batimastat (BB-94)]	1.52	1.51	1.25	1.68	2.06	1.53
C[S+](CC[C@H](N)C(=O)[O-])C[C@H]1O[C@@H](n2cnc3c(N)ncnc32)[C@H](O)[C@@H]1O (stereo partly drawn) [Ademetionine]	0.708	1.02	0.772	0.885	0.304	0.658
COc1ccc(-c2cc(=O)c3c(OC)c(OC)c(OC)c(OC)c3o2)cc1 [Tangeretin]	0.981	1.05	1.17	0.742	0.656	1.06
COC(=O)[C@@H]1CC2=CC(=O)CC[C@]2(C)[C@@]23O[C@@H]2C[C@@]2(C)[C@@H](CC[C@@]24CCC(=O)O4)[C@H]13 [Eplerenone]	1.18	0.666	0.81	0.974	1.38	0.746
O=C(O)CCC(=O)OC[C@@H](NC(=O)C(Cl)Cl)[C@H](O)c1ccc([N+](=O)[O-])cc1 [Chloramphenicol sodium succinate]	1.83	1.28	0.814	0.919	0.53	1.07
CC1COc2c(N3CCN(C)CC3)c(F)cc3c(=O)c(C(=O)O)cn1c23 (stereo not drawn) [Ofloxacin]	1.01	0.65	0.81	0.702	0.545	1.25
Nc1cccc2c1C(=O)N(C1CCC(=O)NC1=O)C2=O (stereo not drawn) [Pomalidomide]	0.929	0.804	0.704	1.06	0.312	0.886
c1cncc(CN2CCC(n3ncc4c(N5CCOCC5)nc(-c5ccc6[nH]ccc6c5)nc43)CC2)c1	4.57	4.67	4.08	4.59	3.78	3.57

SMILES	Euclidean distance (786-O)	Euclidean distance (A549)	Euclidean distance (DU145)	Euclidean distance (FB)	Euclidean distance (HEPG2)	Euclidean distance (OVCAR4)
CCOC(=O)c1c(CSc2ccccc2)n(C)c2cc(Br)c(O)c(CN(C)C)c12 [Arbidol HCl]	1.37	1.41	2.16	1.38	1.34	1.63
c1cc(-c2cnn3cc(-c4ccc(N5CCNCC5)cc4)cnc23)c2cccnc2c1	5.15	5.05	4.45	6.55	5.9	6.68
N#Cc1cc(NC(=O)C(=O)O)c(Cl)c(NC(=O)C(=O)O)c1 [Lodoxamide Tromethamine]	1.61	1.34	0.792	1.06	0.894	1.01
C[C@@H]1C[C@H]2[C@@H]3CCC4=CC(=O)C=C[C@]4(C)[C@@]3(F)[C@@H](O)C[C@]2(C)[C@@]1(O)C(=O)COP(=O)(O)O [Dexamethasone Sodium Phosphate]	1.79	2.25	2.22	1.44	0.744	2.38
COC(=O)Nc1nc2cc(C(=O)c3ccccc3)ccc2[nH]1 [Mebendazole]	3.02	3.03	3.69	2.58	3	2.7
NC[C@H](O)c1ccc(O)c(O)c1 [Noradrenaline bitartrate monohydrate]	1.19	0.515	0.963	1.17	0.697	0.846
O=C(COc1ccc(Cl)cc1)N1CCN(Cc2ccc3c(c2)OCO3)CC1 [Fipexide hydrochloride]	1.78	1.13	1.39	1.08	0.573	1.32
CN(C)CC(c1ccc(O)cc1)C1(O)CCCCC1 (stereo not drawn) [Desvenlafaxine]	0.678	0.707	0.899	0.932	0.34	1.95
CC(C)c1ccc(NC(=O)Cn2cnc3c2c(=O)n(C)c(=O)n3C)cc1	1.03	1.06	1.22	0.919	0.953	1.16
COc1ncnc(NS(=O)(=O)c2ccc(N)cc2)c1OC [Sulfadoxine]	0.66	1.24	0.743	0.491	0.397	1.39
COc1cc(C2Oc3cc([C@H]4Oc5cc(O)cc(O)c5C(=O)[C@@H]4O)ccc3OC2CO)ccc1O (stereo partly drawn) [Silibinin]	0.696	1.28	0.646	0.713	0.547	0.847
CN1[C@@H](CC(=O)c2ccccc2)CCC[C@H]1C[C@H](O)c1ccccc1 [Lobeline hydrochloride]	1.09	0.739	1.56	1.44	0.499	1.16
N=C1CCCN1Cc1[nH]c(=O)[nH]c(=O)c1Cl [Tipiracil hydrochloride]	1.02	0.947	0.925	1.05	0.343	0.676
O=C(Nc1ccc(Cl)cc1)Nc1ccc(Cl)c(Cl)c1 [Triclocarban]	2.18	3.14	1.62	1.74	3.53	2.98
Cc1cc(CC(C)CC(C)(C)C)n(O)c(=O)c1 (stereo not drawn) [Piroctone Olamine]	2.93	3.56	4.37	3.73	3.88	4.49
CC(=O)S[C@@H]1CC2=CC(=O)CC[C@]2(C)[C@H]2CC[C@@]3(C)[C@@H](CC[C@@]34CCC(=O)O4)[C@H]12 [Spironolactone]	0.955	0.839	1.3	1.04	0.705	0.776
CCCCOc1cc(C(=O)OCCN(CC)CC)ccc1N [Oxybuprocaine HCl]	1.13	0.889	1.18	0.902	0.935	1.1
CCOC(=O)c1c(N)sc2c1CCN(Cc1ccccc1)C2 [Tinoridine hydrochloride]	1.51	0.9	1.2	1.13	0.814	1.31
O=S(=O)(c1ccccc1)N(CC(F)(F)F)c1ccc(C(O)(C(F)(F)F)C(F)(F)F)cc1	1.13	1.85	1.07	1.62	2.12	1.43
CN(CCOc1ccc(CC2SC(=O)NC2=O)cc1)c1ccccn1 (stereo not drawn) [Rosiglitazone HCl]	1.13	1.65	1.31	1.07	2.06	1.27
N#Cc1cc(-c2n[nH]c(-c3ccncc3)n2)ccn1 [Topiroxostat]	1.19	1.05	1.49	1.16	0.521	1.32
C[C@]12CCCN1CC1=NNC(=O)c3cc(F)cc4[nH]c2c1c34 [Pamiparib (BGB-290)]	1.52	1.68	1.44	1.48	2.36	1.71
CC1=C(C(=O)O)N2C(=O)[C@@H](NC(=O)[C@H](N)C3=CCC=CC3)[C@H]2SC1 [Cefradine]	0.837	0.567	0.805	1.14	0.578	0.907
CCCCCNC(=N)N/N=C/c1c[nH]c2ccc(OC)cc12 [Tegaserod Maleate]	5.85	4.48	5.39	6.34	4.98	5.08
